# Test results: PubChem BioAssay AID1159580 (chemical genetic matrix, 2015)
# About 2,000 (36%) of roughly 5,500 compounds were called active. Not shown: some 18% with an inconclusive outcome. The list shows a part of the results. A number with no mark means an inactive call. Rule as the data show it: active = normalized growth mostly below about 0.91 (no sharp cut-off); inconclusive = no clear call, values can overlap the other calls; inactive = mostly above about 0.92.
# Experiment: chemical genetic growth profiling, strain panel (AID 1159580);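 also: tested at 20 µM; growth read once vehicle control cultures reached saturation at 30 °C; 1 = growth at the plate median or of vehicle wells; lower values mean less growth of the strain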
# Details: S. cerevisiae deletion strains, growth OD
# [1] = locus YAL013W, strain DEP1, hits give low values
# [2] = locus YBR229C, strain ROT2, hits give low values
# [3] = locus YCL061C, strain MRC1, hits give low values
# [4] = locus YDL101C, strain DUN1, hits give low values
# [5] = locus YDR150W, strain NUM1, hits give low values
# [6] = locus YEL061C, strain CIN8, hits give low values
# [7] = locus YGR078C, strain PAC10, hits give low values
# [8] = locus YGR229C, strain SMI1, hits give low values
# [9] = locus YHR030C, strain SLT2, hits give low values
# [10] = locus YHR087W, strain rtc3, hits give low values
# [11] = locus YJR043C, strain POL32, hits give low values
# [12] = locus YJR075W, strain HOC1, hits give low values
# [13] = locus YLR039C, strain RIC1, hits give low values
# [14] = locus YLR058C, strain SHM2 (second series), hits give low values
# [15] = locus YLR085C, strain ARP6, hits give low values
# [16] = locus YLR262C, strain YPT6, hits give low values
# [17] = locus YML094W, strain GIM5, hits give low values
# [18] = locus YMR219W, strain ESC1, hits give low values
# [19] = locus YMR263W, strain SAP30, hits give low values
# [20] = locus YNL153C, strain GIM3, hits give low values
# [21] = locus YNL298W, strain CLA4 (second series), hits give low values
# [22] = locus YNL322C, strain KRE1, hits give low values
# [23] = locus YNR030W, strain Alg12, hits give low values
# [24] = locus YOL006C, strain TOP1, hits give low values
# [25] = locus YPL055C, strain LGE1, hits give low values
# [26] = locus YPL241C, strain CIN2, hits give low values
# [27] = locus YPR135W, strain CTF4, hits give low values
compound,measurement,setting,value
COC(=O)c1ccc(S(=O)(=O)NCc2ccccc2)n1C,normalized growth,[1],1.01
same,normalized growth,[2],1.03
same,normalized growth,[3],1.02
same,normalized growth,[4],1.02
same,normalized growth,[5],1.03
same,normalized growth,[6],1.06
same,normalized growth,[7],1.02
same,normalized growth,[8],1.02
same,normalized growth,[9],1.09
same,normalized growth,[10],0.995
same,normalized growth,[11],1.06
same,normalized growth,[12],1.05
same,normalized growth,[13],1.02
same,normalized growth,[14],1.03
same,normalized growth,[15],1.04
same,normalized growth,[16],1.08
same,normalized growth,[17],1.01
same,normalized growth,[18],1.01
same,normalized growth,[19],1.01
same,normalized growth,"locus YMR307W, strain GAS1, hits give low values",1.1
same,normalized growth,[20],1.05
same,normalized growth,[21],1.03
same,normalized growth,[22],1.01
same,normalized growth,[23],1.04
same,normalized growth,[24],1.07
same,normalized growth,[25],0.991
same,normalized growth,[26],1.01
same,normalized growth,[27],1.15
CN(C)/C=C/C(=O)c1ccc(C#Cc2ccccc2)cc1,normalized growth,"locus YAR019C, strain CDC15, hits give low values",0.982
same,normalized growth,"locus YBL105C, strain PKC1, hits give low values",0.986
same,normalized growth,"locus YBR135W, strain CKS1, hits give low values",0.967
same,normalized growth,"locus YBR136W, strain MEC1, hits give low values",0.984
same,normalized growth,"locus YBR160W, strain CDC28, hits give low values",0.97
same,normalized growth,"locus YDL017W, strain CDC7, hits give low values",0.977
same,normalized growth,"locus YDL028C, strain MPS1, hits give low values",0.98
same,normalized growth,[4],0.982
same,normalized growth,"locus YDL108W, strain KIN28, hits give low values",0.986
same,normalized growth,"locus YDL132W, strain cdc53, hits give low values",0.968
same,normalized growth,"locus YDL214C, strain PRR2, hits give low values",0.987
same,normalized growth,"locus YDR052C, strain DBF4, hits give low values",0.974
same,normalized growth,"locus YDR054C, strain cdc34, hits give low values",0.975
same,normalized growth,"locus YDR226W, strain ADK1, hits give low values",0.972
same,normalized growth,"locus YDR477W, strain SNF1, hits give low values",0.958
same,normalized growth,"locus YER123W, strain YCK3, hits give low values",0.955
same,normalized growth,"locus YER133W, strain GLC7, hits give low values",0.981
same,normalized growth,"locus YFL009W, strain cdc4, hits give low values",0.965
same,normalized growth,"locus YFL029C, strain CAK1, hits give low values",0.976
same,normalized growth,"locus YFR003C, strain YPI1, hits give low values",0.993
same,normalized growth,"locus YFR019W, strain FAB1, hits give low values",0.981
same,normalized growth,"locus YFR028C, strain CDC14, hits give low values",0.98
same,normalized growth,"locus YGR040W, strain KSS1, hits give low values",0.967
same,normalized growth,"locus YGR052W, strain FMP48, hits give low values",1.08
same,normalized growth,"locus YGR092W, strain DBF2, hits give low values",1.01
same,normalized growth,[9],0.874
same,normalized growth,"locus YHR079C, strain IRE1, hits give low values",0.99
same,normalized growth,"locus YHR082C, strain KSP1, hits give low values",1.05
same,normalized growth,"locus YHR205W, strain SCH9, hits give low values",0.987
same,normalized growth,"locus YIL147C, strain SLN1, hits give low values",0.982
same,normalized growth,"locus YJL095W, strain BCK1, hits give low values",0.935
same,normalized growth,"locus YJL128C, strain PBS2, hits give low values",0.953
same,normalized growth,"locus YJL157C, strain FAR1, hits give low values",0.989
same,normalized growth,"locus YJR016C, strain ILV3, hits give low values",0.974
same,normalized growth,"locus YJR066W, strain TOR1 (second series), hits give low values",0.934
same,normalized growth,"locus YJR066W, strain TOR1, hits give low values",0.94
same,normalized growth,"locus YKL048C, strain ELM1, hits give low values",0.979
same,normalized growth,"locus YKL067W, strain YNK1, hits give low values",0.974
same,normalized growth,"locus YKL101W, strain HSL1, hits give low values",0.986
same,normalized growth,"locus YKL193C, strain SDS22, hits give low values",0.976
same,normalized growth,"locus YKL203C, strain TOR2, hits give low values",1
same,normalized growth,"locus YLR113W, strain HOG1, hits give low values",0.972
same,normalized growth,"locus YLR133W, strain CKI1, hits give low values",0.987
same,normalized growth,"locus YLR403W, strain SFP1, hits give low values",0.97
same,normalized growth,"locus YML070W, strain DAK1, hits give low values",0.967
same,normalized growth,"locus YMR001C, strain CDC5, hits give low values",0.984
same,normalized growth,"locus YMR205C, strain PFK2 (second series), hits give low values",0.994
same,normalized growth,"locus YMR277W, strain FCP1, hits give low values",0.973
same,normalized growth,"locus YNL006W, strain LST8, hits give low values",0.962
same,normalized growth,"locus YNL020C, strain ARK1, hits give low values",0.992
same,normalized growth,"locus YNL161W, strain CBK1, hits give low values",0.965
same,normalized growth,"locus YNL183C, strain NPR1, hits give low values",0.939
same,normalized growth,"locus YNL207W, strain RIO2, hits give low values",0.985
same,normalized growth,"locus YNL222W, strain SSU72, hits give low values",0.972
same,normalized growth,"locus YNL307C, strain MCK1 (second series), hits give low values",0.994
same,normalized growth,"locus YOL078W, strain AVO1, hits give low values",0.98
same,normalized growth,"locus YOL136C, strain PFK27, hits give low values",0.976
same,normalized growth,"locus YOR061W, strain CKA2, hits give low values",0.979
same,normalized growth,"locus YOR119C, strain RIO1, hits give low values",1.04
same,normalized growth,"locus YOR231W, strain MKK1, hits give low values",0.931
same,normalized growth,"locus YOR329C, strain SCD5, hits give low values",0.98
same,normalized growth,"locus YPL031C, strain PHO85, hits give low values",0.968
same,normalized growth,"locus YPL153C, strain RAD53, hits give low values",0.939
same,normalized growth,"locus YPL204W, strain HRR25, hits give low values",0.94
same,normalized growth,"locus YPL209C, strain IPL1, hits give low values",0.981
same,normalized growth,"locus YPL256C, strain CLN2, hits give low values",0.98
same,normalized growth,"locus YPR025C, strain CCL1, hits give low values",0.977
same,normalized growth,"locus YPR106W, strain ISR1, hits give low values",0.985
same,normalized growth,"locus YPR111W, strain DBF20, hits give low values",0.97
same,normalized growth,"strain NNK1, hits give low values",0.982
same,normalized growth,"strain TSCII, hits give low values",0.969
COC(=O)c1ccc(C#Cc2ccccc2)o1,normalized growth,[1],0.9 (active)
same,normalized growth,[2],0.884 (active)
same,normalized growth,[3],0.771 (active)
same,normalized growth,[4],0.846 (active)
same,normalized growth,"locus YDL134C, strain PPH21, hits give low values",0.589 (active)
same,normalized growth,[5],0.834
same,normalized growth,[6],0.713 (active)
same,normalized growth,[7],0.89 (active)
same,normalized growth,[8],0.961
same,normalized growth,[9],0.323 (active)
same,normalized growth,[10],0.902 (active)
same,normalized growth,"locus YJL187C, strain SWE1, hits give low values",0.913 (active)
same,normalized growth,[11],0.822 (active)
same,normalized growth,[12],0.875 (active)
same,normalized growth,"locus YKL190W, strain CNB1, hits give low values",0.731 (active)
same,normalized growth,[13],0.55 (active)
same,normalized growth,[14],0.992
same,normalized growth,[15],0.325 (active)
same,normalized growth,[16],0.584 (active)
same,normalized growth,[17],0.787 (active)
same,normalized growth,[18],0.88 (active)
same,normalized growth,[19],0.904 (active)
same,normalized growth,"locus YNL128W, strain TEP1, hits give low values",0.927
same,normalized growth,[20],0.815 (active)
same,normalized growth,[21],0.654 (active)
same,normalized growth,[22],0.972
same,normalized growth,[23],0.793 (active)
same,normalized growth,[24],0.349 (active)
same,normalized growth,[25],0.767 (active)
same,normalized growth,[26],0.678 (active)
same,normalized growth,[27],0.457 (active)
